Compound activity deposited in PubChem by Broad Institute.
Statin myotox sup: suppressors of simvastatin-induced myotoxicity in C2C12 myotubes | rescue of ATP level, % at 7.49 µM | ATP luminescence, 48 h; scaled: DMSO 0, geranylgeraniol control 100 | AID 602340 | 330,000 tested, 0.78% active;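 active = mean ATP rescue above about 67%, or every replicate alone reaching that limit, limit read from the data, passing the limit was not always enough; inconclusive = no clear call, values can overlap the other calls; inactive = mean under the limit and some replicate under it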;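 note: myotubes were challenged with 10 µM simvastatin during compound exposure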
Rtt109 Vps75: C. albicans Rtt109 histone acetyltransferase inhibition; Q5AAJ8; AID 540336; inhibition, % at 34.9 µM; 330,000 tested, 0.16% active; purified Rtt109/Vps75, ThioGlo CoA-SH fluorescence, 4 h;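 active = inhibition of at least 50% in every replicate; inconclusive = best replicate reaches 50% inhibition but some replicates fall short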
Target sequence (Q5AAJ8 whole entry, looked up): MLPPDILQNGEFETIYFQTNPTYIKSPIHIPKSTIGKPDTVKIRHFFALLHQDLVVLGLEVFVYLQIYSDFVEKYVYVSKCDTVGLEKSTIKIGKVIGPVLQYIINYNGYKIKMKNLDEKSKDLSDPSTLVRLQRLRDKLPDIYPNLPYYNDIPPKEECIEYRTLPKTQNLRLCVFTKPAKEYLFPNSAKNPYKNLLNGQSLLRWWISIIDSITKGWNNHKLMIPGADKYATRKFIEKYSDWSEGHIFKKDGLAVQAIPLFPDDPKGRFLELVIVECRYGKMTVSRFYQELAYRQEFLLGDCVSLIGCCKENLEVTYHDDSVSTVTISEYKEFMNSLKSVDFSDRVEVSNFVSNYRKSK
Wnt bcat act: Wnt/beta-catenin pathway activation; Wnt/beta-catenin reporter cell assay, activator, plate reader; activation, % at 9.35 µM; 300,000 tested, 1.2% active; AID 743398; in the data active = activation above about 30%, passing the limit was not always enough; inconclusive = no clear call, values can overlap the other calls
MITF act: activators of MITF-driven TRPM1 promoter activity in SK-MEL-5 cells; 300,000 tested, 0.75% active; activation, % at 12.5 µM; SK-MEL-5 TRPM1-promoter luciferase, 24 h; % of positive control, neutral wells = 0;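 active = mean activation of at least 80% with every replicate also reaching 80%; inconclusive = mean reaches 80% but some replicate falls short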
esBAF inh: blocks esBAF chromatin remodeling in mouse ES cells | Bmi1-luciferase knock-in reporter, 24 h; 100% = twice the neutral-well signal | reporter increase, % at 12.5 µM | 350,000 tested, 2% active; in the data active = activation above about 40%; inconclusive = no clear call, values can overlap the other calls;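 note: a rise in the Bmi1 reporter signal indicates esBAF inhibition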
Of the large screens only hits and unclear results are named; the others gave an inactive call. Compounds with a hit are over-represented: about 3.1% of the library has one in this group of screens.

CN1CCN(/N=C/c2ccc(N(C)c3ccccc3)cc2)CC1	none
CCN(CC)C(=O)c1c2c(nc3ccccc13)-c1ccccc1CC2	none (no result: Statin myotox sup, Wnt bcat act, esBAF inh)
O=C(NCc1ccco1)C(c1ccc(F)cc1)N(CC1CCCO1)C(=O)Cn1nnc2ccccc21 (configuration not stated)	Statin myotox sup 89
Cc1ccc(CNC(=O)CSc2ccc(-c3cccs3)nn2)cc1	none (no result: Statin myotox sup, esBAF inh)
COc1cccc2cc(-c3ccccc3)c(=O)oc12	Wnt bcat act 35, esBAF inh 32 (no result: Statin myotox sup)
Cc1noc(C)c1NC(=O)N(C)C[C@H]1OCCCC[C@@H](C)Oc2ccc(NS(=O)(=O)c3ccccc3)cc2C(=O)N([C@@H](C)CO)C[C@@H]1C	none (no result: Statin myotox sup, Rtt109 Vps75, Wnt bcat act, MITF act)
CCOC(=O)c1sc(NC(=O)c2ccc(S(=O)(=O)N(C)C)cc2)cc1C	none (no result: MITF act)
COC(=O)c1ccc(-c2ccc([C@H]3[C@H]4C=CC[C@@H](C)[C@@H]4C(=O)N3Cc3ccccc3)c(F)c2)cc1	esBAF inh 59 (no result: MITF act)
O=C(Nc1ccc(-c2ccccc2)cc1)c1ccco1	none
C[C@H](CO)N1C[C@H](C)[C@@H](CN(C)C(=O)c2ccncc2)Oc2ncc(C#CC3CC3)cc2C1=O	none (no result: Rtt109 Vps75, Wnt bcat act, MITF act, esBAF inh)
CCc1sc(C(=O)Nc2nccs2)cc1C	Wnt bcat act 47
COc1cccc(NC(=O)N2CCc3nc(Nc4ccc(C(C)C)cc4)ncc3C2)c1	esBAF inh 70.3 (no result: Rtt109 Vps75, MITF act)
CO[C@H]1CN(C)C(=O)c2cc(C#N)ccc2OC[C@H]2O[C@@H](CC[C@H]2OC)CCN(C)C(=O)[C@H]1C	none (no result: Rtt109 Vps75, Wnt bcat act, MITF act)
c1csc(-c2nc(N3CCCCC3)no2)c1	Wnt bcat act 35, MITF act 81, esBAF inh inconclusive
CCCNS(=O)(=O)c1ccc(NC(=O)c2cccnc2)cc1	none
COc1cccc(NC(=O)N[C@@H]2CC[C@H](CC(=O)N3CCCCC3)O[C@@H]2CO)c1	none (no result: Rtt109 Vps75, Wnt bcat act, MITF act)
C[C@@H](NC(=O)C[C@@H]1CC[C@@H](NS(=O)(=O)c2cccc(F)c2)[C@@H](CO)O1)c1ccccc1	none (no result: Rtt109 Vps75, Wnt bcat act, MITF act)
C=CCc1ccccc1OCC(=O)O	Wnt bcat act 33.6 (no result: Statin myotox sup, esBAF inh)
COc1cccc(S(=O)(=O)N(C)C[C@@H]2Oc3cc(C4=CCCCC4)ccc3S(=O)(=O)N([C@H](C)CO)C[C@@H]2C)c1	none (no result: Rtt109 Vps75, Wnt bcat act, MITF act)
COc1ccc2c(COC(=O)c3n[nH]c4ccccc34)cc(=O)oc2c1	esBAF inh 46 (no result: MITF act)
CC1CCC2(CC1)NC(=O)N(CC(=O)N(Cc1ccccc1)C(C)(C)C)C2=O (configuration not stated)	none
Cc1ccc(S(=O)(=O)Nc2ccc3c(c2)CC(=O)N([C@H](C)CO)C[C@H](C)[C@H](CN(C)CC2CCCCC2)O3)cc1	none (no result: Rtt109 Vps75, Wnt bcat act, MITF act)
O=C(O)COc1ccccc1O	Rtt109 Vps75 60.2 (no result: Wnt bcat act, MITF act)
CNC[C@@H]1OCCCC[C@H](C)Oc2ccc(N(C)C)cc2C(=O)N([C@@H](C)CO)C[C@@H]1C	none (no result: Rtt109 Vps75, Wnt bcat act, MITF act)
Cc1ccc(CCC(=O)Nc2ccccc2F)s1	Wnt bcat act 62.4
Cc1ccc(SCc2cn3cc(Cl)ccc3n2)cc1	Wnt bcat act 35 (no result: Statin myotox sup, MITF act, esBAF inh)
Cc1cc(N)c2cc(NC(=O)/C=C/c3ccccc3Cl)ccc2n1	Rtt109 Vps75 90 (no result: Wnt bcat act)
N[C@H]1CC[C@@H](CCn2cc(-c3ccccn3)nn2)O[C@H]1CO	none (no result: Rtt109 Vps75, Wnt bcat act, MITF act)
On1onc2c3cc(-c4ccccc4)nc3ccc21	Wnt bcat act 39
CCC1CCCCN1S(=O)(=O)c1ccc(NC(=O)C2CC(=O)N(C(C)(C)C)C2)cc1 (configuration not stated)	Wnt bcat act 33
Cc1ccc(C)n1-n1cnc2sc(-c3ccccc3)cc2c1=O	none (no result: Rtt109 Vps75, Wnt bcat act)
COc1ccc(-c2ccc3c(c2)O[C@H](CN(C)C)[C@H](C)CN([C@H](C)CO)S3(=O)=O)cc1	none (no result: Rtt109 Vps75, Wnt bcat act, MITF act)
Cc1cccc(CCNc2nc3ccc(C)cc3n3cnnc23)c1	esBAF inh 46
CN1[C@@H]2c3ccc(/C=C/c4ccccc4)c(=O)n3C[C@@H]2[C@@H](CO)[C@@H]1C(=O)NC1CCC1	none (no result: Rtt109 Vps75, Wnt bcat act, MITF act)
CC(C)CCOC(=O)C1C(c2ccccc2)C(C(=O)O)C1c1ccccc1 (configuration not stated)	Wnt bcat act 43
COc1ccccc1NC(=O)c1cnc(SCC(=O)NCC2CCCO2)n(C)c1=O (configuration not stated)	Wnt bcat act 32.3
CCCc1cc(=O)[nH]c(SCC(=O)Nc2ccccc2C#N)n1	Statin myotox sup 98 (no result: Wnt bcat act)
Nc1ccc2c(c1Br)Cc1ccccc1-2	none
C[C@@H]1CCCCO[C@@H](CN(C)Cc2ccc3c(c2)OCO3)[C@H](C)CN([C@@H](C)CO)C(=O)c2cc(N(C)C)ccc2O1	none (no result: Rtt109 Vps75, Wnt bcat act, MITF act)
Nc1ccc(-c2nc3ccc([N+](=O)[O-])cc3[nH]2)cc1	Wnt bcat act 59.1 (no result: Statin myotox sup, esBAF inh)
Cc1nn(CCOc2ccccc2)c(=O)n1-c1ccccc1	esBAF inh 43
C=CCOc1ccc(/C(O)=C2/C(=O)C(=O)N(CCCn3ccnc3)C2c2ccco2)cc1 (configuration not stated)	none
Cc1ccc(C(=O)Nc2ccc(SC(F)F)cc2)s1	MITF act 83 (no result: Statin myotox sup, esBAF inh)
Cc1c(C(=O)Nc2nccs2)oc2ccc(F)cc12	Wnt bcat act 38
CCOC(=O)C1=C(C)N=C2SCCC(=O)N2C1c1sccc1C (configuration not stated)	none (no result: Wnt bcat act)
Cc1cccc(C)c1Nc1nnc(SCc2cc([N+](=O)[O-])cc3c2OCOC3)s1	Statin myotox sup 243.7
O=C(c1cc(-c2ccc(Cl)cc2)on1)N1CCOCC1	none (no result: Wnt bcat act)
CC(C)CSc1nnc2c(n1)[nH]c1ccccc12	Wnt bcat act 50 (no result: Statin myotox sup, esBAF inh)
Cn1c(CNc2nc3ccccc3n2C)nc2ccccc21	esBAF inh 68 (no result: Statin myotox sup, Rtt109 Vps75, MITF act)
COc1ccc(S(=O)(=O)N(C)C[C@@H]2OCCCC[C@@H](C)Oc3ccc(NS(=O)(=O)c4ccc(F)cc4)cc3C(=O)N([C@H](C)CO)C[C@@H]2C)cc1	none (no result: Rtt109 Vps75, Wnt bcat act, MITF act)
CCOC(=O)c1c(S(=O)(=O)NCc2cccs2)c(C)n(C)c1C	none
C[C@H]1CN([C@@H](C)CO)C(=O)c2cc(-c3ccc(C#N)cc3)cnc2O[C@H]1CN(C)Cc1cncnc1	none (no result: Rtt109 Vps75, Wnt bcat act, MITF act)
CCOc1ccc(S(=O)(=O)c2c(C(=O)c3ccc(C)cc3)cnc3cc4c(cc23)OCCO4)cc1	none (no result: Statin myotox sup, Wnt bcat act, esBAF inh)
CCc1nnc(NC(=O)/C=C/c2cccs2)s1	MITF act inconclusive, esBAF inh 58
O=C(COC(=O)c1cccc(-n2cnnn2)c1)c1ccc(F)cc1	none (no result: Statin myotox sup, esBAF inh)
C[C@H](CO)N1C[C@H](C)[C@H](CN(C)S(=O)(=O)c2ccccc2)Oc2ccc(NS(=O)(=O)c3cn(C)cn3)cc2CC1=O	none (no result: Rtt109 Vps75, Wnt bcat act, MITF act)
CCN(CC)S(=O)(=O)c1ccc(NS(=O)(=O)c2ccc(F)cc2)cc1	none (no result: Wnt bcat act)
Cc1ccc2[nH]c3c(c2c1)CC/C(=C/c1ccccc1)C3=O	esBAF inh 91 (no result: MITF act)
O=C(O)c1cccc(-c2csc(C(O)c3cccc(Cl)c3)n2)c1 (configuration not stated)	esBAF inh 47.8 (no result: Rtt109 Vps75, MITF act)
Cc1nc2ccc(NC(=O)CCC3CCCC3)cc2s1	esBAF inh 50
